From publication PMC6212833 come the findings set out here.

The structures appear in SMILES notation. About 15 (0.8%) of roughly 2,000 compounds showed an effect of 50% or more. The full list was thinned out, with strong results kept by preference.

In the experiment the test system is Balamuthia mandrillaris (ATCC PRA-291) trophozoites, axenic culture. The experiment in a line: primary screen, percent inhibition; higher = more effect of the substance.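 Further: 0% = vehicle wells and 100% = lysate wells.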 The settings on record: 20 µM. Here is the method: Screening of a clinically approved library of compounds, compiled by the Small Molecule Discovery Center (SMDC) at the UCSF, was completed at 20 µM in 0.2% DMSO. All 2,177 drugs in the library were stored as 10 mM stocks dissolved in 100% DMSO (Sigma-Aldrich) at −20°C. B. mandrillaris amoebae were resuspended in axenic medium and distributed into opaque 384-well plates (Corning) at a density of 3,000 amoebae per well using a BioMek NX liquid handler. Negative-control wells were treated with vehicle only (0.2% DMSO in axenic medium), and positive-control wells simulating total destruction of amoebae were seeded with amoeba lysate generated by 3 consecutive freeze-thaw cycles. Following 72 h of incubation, 30 µl of CellTiter Glo reagent (CTG; Promega) was added to each well. The luminescence was measured with a Promega GloMax-Multi+ plate reader at 2, 4, and 8 h after CTG addition. […] The B-score, representing a plate-based statistical approach for correcting row, column, and edge effects, was also calculated for each compound in the library (75).
By % Inhibition is commonly meant the drop in the measured response relative to a control, in per cent. Take `C#C[C@]1(OC(C)=O)CCC2C3CCC4=C/C(=N/O)CCC4C3CC[C@@]21CC` (stereo partly drawn): the “% Inhibition” value was determined as 19.6%. For `O=C(O)c1ccccc1-c1c2cc(I)c(=O)c(I)c-2oc2c(I)c(O)c(I)cc12`, the “% Inhibition” value is on record as 66.4%. The result for `CCN1CCN(C(=O)N[C@@H](C(=O)N[C@@H]2C(=O)N3C(C(=O)O)=C(CSc4nnnn4C)CS[C@H]23)c2ccc(O)cc2)C(=O)C1=O` reads 19.8%; that for `CCC(=O)O[C@H]1[C@H](O[C@@H]2[C@@H](C)[C@H](O[C@H]3C[C@@](C)(OC)[C@@H](O)[C@H](C)O3)[C@@H](C)C(=O)O[C@H](CC)[C@@](C)(O)[C@H](O)[C@@H](C)C(=O)[C@H](C)C[C@@]2(C)O)O[C@H](C)C[C@@H]1N(C)C`, 4.56%; that for `CN1C(C(=O)Nc2ccccn2)=C(O)c2ccccc2S1(=O)=O`, 6.97%. To `OC[C@H]1O[C@H](O[C@H]2[C@H](O)[C@@H](O)[C@H](O)O[C@@H]2CO)[C@H](O)[C@@H](O)[C@@H]1O` belongs 17.5%; to `CO[C@@H]1[C@@H](O[C@@H]2O[C@H](C)[C@@H](O[C@H]3C[C@@](C)(O)[C@H](O)[C@H](C)O3)[C@H](N(C)C)[C@H]2O)[C@@H](CC=O)C[C@@H](C)[C@@H](O[C@H]2CC[C@H](N(C)C)[C@@H](C)O2)/C=C/C=C/C[C@H](C)OC(=O)C[C@H]1O`, 4.48%. To `CNCCC[C@]12CC[C@H](c3ccccc31)c1ccccc12` belongs 23.8%; to `CC(CC(C(N)=O)(c1ccccc1)c1ccccc1)N(C)C` (stereo not drawn), 14.2%.

With `Nc1c(Br)cc(Br)cc1CNC1CCC(O)CC1` (stereo not drawn), the “% Inhibition” value stood at 20.4%. To `CCN(CC)C(=O)C1(c2ccccc2)CC1CN` (stereo not drawn) belongs 21.4%; to `O=C(O)COC(=O)Cc1ccccc1Nc1c(Cl)cccc1Cl`, -10.4%; to `CC(=O)/N=c1\sc(S(N)(=O)=O)nn1C`, 11.1%. With `OC(CNCC(O)C1CCc2cc(F)ccc2O1)C1CCc2cc(F)ccc2O1` (stereo not drawn), the “% Inhibition” value is on record as 6.6%. To `N=C(N)NCC1COC2(CCCCC2)O1` (stereo not drawn) belongs 21.2%.

Turning to `O=C(O)P(=O)(O)O`, the “% Inhibition” value was 19.1%. The result for `CC(CCc1ccc(O)cc1)NCC(O)c1ccc(O)cc1` (stereo not drawn) reads -1.52%; that for `COc1cc2nc(N(C)CCCNC(=O)C3CCCO3)nc(N)c2cc1OC` (stereo not drawn), 24.3%; that for `CO/N=C(\C(=O)N[C@@H]1C(=O)N2C(C(=O)O)=C(COC(N)=O)CS[C@H]12)c1ccco1`, 11.5%. To `COc1cc(N)c(Cl)cc1C(=O)N[C@H]1CCN(CCCOc2ccc(F)cc2)C[C@H]1OC` belongs 9.62%; to `CCN(C)C(=O)Oc1cccc([C@H](C)N(C)C)c1` [756883-L2], 25.9%; to `Cc1cnc(C(=O)O)c[n+]1[O-]`, 0.14%. For `COc1ccc2cc([C@H](C)C(=O)O)ccc2c1` [130714-L6], the “% Inhibition” value is given as 22.7%. The result for `Cc1ccc(S(=O)(=O)NC(=O)NN2CC3CCCC3C2)cc1` (stereo not drawn) reads 10.2%; that for `C[C@@H]1[C@H](O)[C@@H](C)/C=C/C=C/C=C/C=C/C=C/C=C/C=C/[C@H](O[C@@H]2O[C@H](C)[C@@H](O)[C@H](N)[C@@H]2O)C[C@@H]2O[C@](O)(C[C@@H](O)C[C@@H](O)[C@H](O)CC[C@@H](O)C[C@@H](O)CC(=O)O[C@H]1C)C[C@H](O)[C@H]2C(=O)O`, 25.1%; that for `COCc1c(C(C)C)nc(C(C)C)c(/C=C/[C@@H](O)C[C@@H](O)CC(=O)O)c1-c1ccc(F)cc1`, 66.1%. The result for `CC(C)/N=C(N)/N=C(\N)Nc1ccc(Cl)cc1` [131550-L2] reads 9.42%. To `CC(C)/N=C(N)/N=C(\N)Nc1ccc(Cl)cc1` [131550-L3] belongs 10.7%; to `C=CCNc1nc(NCC=C)nc(N2CCN(C(c3ccc(F)cc3)c3ccc(F)cc3)CC2)n1`, 13.4%.

As for `CC(=O)Oc1cc(C(C)C)c(OCCN(C)C)cc1C`, the “% Inhibition” value was determined as 24.8%. The result for `CCN[C@@H](C)Cc1cccc(C(F)(F)F)c1` reads 20.1%. The result for `Nc1nc(O)ncc1F` reads 15.6%; that for `CC(=O)S[C@@H]1CC2=CC(=O)CC[C@]2(C)[C@H]2CC[C@@]3(C)[C@@H](CC[C@@]34CCC(=O)O4)C12` (stereo partly drawn), 28%; that for `C[N+](C)(C)CCCCCCCCCC[N+](C)(C)C`, 25.7%. To `COc1ccc2[nH]c(S(=O)Cc3ncc(C)c(OC)c3C)nc2c1` (stereo not drawn) [255785-L6] belongs 24.6%.

Take `CCCCC(=O)N(Cc1ccc(-c2ccccc2-c2nn[nH]n2)cc1)[C@H](C(=O)O)C(C)C`: the “% Inhibition” value was 21.1%. The result for `CC(=O)OCC(=O)[C@@]12OC(C)(C)O[C@@H]1C[C@H]1[C@@H]3C[C@H](F)C4=CC(=O)C=C[C@]4(C)[C@@]3(F)[C@@H](O)C[C@@]12C` reads 11.4%; that for `O=C(O)C[C@H](O)C[C@H](O)/C=C/c1c(C2CC2)nc2ccccc2c1-c1ccc(F)cc1`, 15.5%; that for `N=C(N)N`, 14.8%.
